MITF primary: human MITF inhibition, primary screen; AlphaScreen MITF homodimerization, bead proximity signal; inhibition, % at 2.6 µM; 0.91% of 650,000 active; in the data active = inhibition above about 50%;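 note: 0% = vehicle wells with protein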
Target sequence (O75030 whole entry, looked up): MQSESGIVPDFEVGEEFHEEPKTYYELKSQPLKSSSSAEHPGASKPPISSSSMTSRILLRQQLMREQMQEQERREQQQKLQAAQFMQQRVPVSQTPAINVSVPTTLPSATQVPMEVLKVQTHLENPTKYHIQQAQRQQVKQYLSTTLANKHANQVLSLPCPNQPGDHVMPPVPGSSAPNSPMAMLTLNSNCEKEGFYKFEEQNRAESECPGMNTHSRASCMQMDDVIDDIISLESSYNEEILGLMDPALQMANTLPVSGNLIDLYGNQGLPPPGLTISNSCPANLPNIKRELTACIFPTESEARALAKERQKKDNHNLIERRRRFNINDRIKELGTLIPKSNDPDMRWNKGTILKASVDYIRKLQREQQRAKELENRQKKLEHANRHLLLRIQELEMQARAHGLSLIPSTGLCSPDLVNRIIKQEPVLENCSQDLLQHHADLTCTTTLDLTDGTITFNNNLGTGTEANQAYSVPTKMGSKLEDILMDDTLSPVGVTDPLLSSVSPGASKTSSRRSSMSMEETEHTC
FBW7 act: activators of human E3 ligase FBW7; Q969H0; AlphaScreen FBW7–phospho-cyclin E peptide binding, activator screen; normalized activity (activation), % at 26.1 µM; 0.13% of 650,000 active; in the data active = normalized activity above about 1.9%;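 note: purified mutant Fbw7 with reduced substrate affinity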
TEAD-YAP inh: TEAD-YAP interaction inhibition. HEK-TIYL cells, TEAD-Gal4/YAP UAS-luciferase luminescence. inhibition, % at 9.12 µM. 1.4% of 640,000 active; in the data active = inhibition above about 32%;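 note: 0% = median of test compound wells and 100% = reference inhibitor wells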
GPR151 ag: human GPR151 activation. Q8TDV0. PathHunter beta-arrestin GPR151 cells, luminescence. activation, % at 11.2 µM. 1% of 650,000 active. AID 1508602; in the data active = activation above about 4.9%;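 note: 0% = median of compound wells and 100% = cells with positive control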
GPR151 confirm: human GPR151 activation, confirmation screen; shares compounds with GPR151 ag; GPR151 PathHunter beta-arrestin cells, luminescence, 90 min; % of EA-reagent control over plate median; activation, % at 11.2 µM; 6,700 tested, under 10 active; AID 1508609;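 active = mean percent activation across replicates above the confirmation screen cutoff of 4.91%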
GPR119 ag: GPR119 activation, counter-screen for GPR151 activators. shares compounds with GPR151 ag. GPR119 PathHunter beta-arrestin cells, luminescence, 90 min; 0 = compound-well median, 100 = enzyme-acceptor control. 0.3% of 6,700 active. AID 1508611. activation, % at 11.2 µM;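 active = mean percent activation in the counterscreen above 29.09%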;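 note: counterscreen on off-target GPR119 to flag nonselective hits from the GPR151 activator screen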
* marks the source's active call; other numbers are inactive results; . = not tested or not shown; ! = not confirmed by another sample. A selection: hits, their analogues and other compounds. The true share with any hit is near 3.5%.

SMILES | MITF primary | FBW7 act | TEAD-YAP inh | GPR151 ag | GPR151 confirm | GPR119 ag
CN(C)c1cccc(Nc2nc(Nc3ccccc3)c3ncn(-c4ccsc4)c3n2)c1 | 9 | 0 | -67 | 5.6* | -1 | -8
CC1(C)C(=O)OC(c2ccccc2F)C2(CCCCC2)C1=O (stereo not drawn) | 4 | 0 | 1 | 5.3* | 0 | -5
CCCCCCCCCCCCCCCC(=O)SCCOP(=O)(O)OCC[N+](C)(C)C | -2 | . | . | 5.4* | 2 | 15
Cc1ccc(C)n1-c1ccc(Cl)cc1O | 0 | 0 | 5 | 0 | . | .
CC(=O)N/N=C/c1ccc(-c2ccc([N+](=O)[O-])cc2Br)o1 | -25 | 0 | 8 | -2 | . | .
COC(=O)CN/N=C/c1ccc([N+](=O)[O-])cc1[N+](=O)[O-] | 7 | 0 | 2 | 7.6* | 1 | 12
O=C(Cn1nc2oc3ccccc3n2c1=O)NC1CCCC1 | -4 | 0 | 2 | 7.8* | 0 | 9
CCCOC(=O)c1ccc(NC(=O)c2cc(-c3ccc(Br)cc3)nc3ccccc23)cc1 | -4 | 0 | 7 | -1 | . | .
COC(=O)c1c(NC2=NS(=O)(=O)c3ccccc32)sc(C)c1-c1ccccc1 | -14 | 0 | 0 | 0 | . | .
COc1cc(CNc2nccn3c(-c4ccsc4)cnc23)cc(OC)c1OC | 13 | 0 | -4 | 1 | . | .
Cc1nc(N(C)c2ccc(C(C)C)cc2)c2c(C)c(C(=O)Nc3ccc(Oc4ccccc4)cc3)sc2n1 | 11 | 1 | -2 | 7.8* | 1 | 6
O=[N+]([O-])c1ccc(S(=O)(=O)Nc2cccc3ccccc23)cc1 | 17 | 0 | 12 | 0 | . | .
CCN(CCn1cccn1)c1nc2nonc2nc1NCc1ccccc1 | 8 | 0 | -4 | 6.5* | 0 | 2
CCOC(=O)c1cc([N+](=O)[O-])sc1NC(=O)c1ccc(S(=O)(=O)N2CCCc3ccccc32)cc1 | -9 | 0 | 2 | 0 | . | .
CCOc1ccccc1Nc1ccc(C(=O)N2CCCC2)cn1 | 13 | 0 | 8 | 8.7* | 0 | 4
O=C(CC1S/C(=N/N=C2\CSC(=O)N2)NC1=O)Nc1ccc(Cl)cc1 (stereo not drawn) | 49 | 0 | 5 | 1 | . | .
Cc1sc2ncn(CC(=O)N3CCCCCC3)c(=O)c2c1S(=O)(=O)N1CCCCC1 | 1 | 0 | -4 | -2 | . | .
CCOc1ccc(NC(=O)CC2Sc3ccc(C(F)(F)F)cc3NC2=O)c([N+](=O)[O-])c1 (stereo not drawn) | 9 | 0 | -2 | 5.0* | 0 | 8
CCN(CC)C(=O)/C(=C\c1ccc2c(c1)OCO2)NC(=O)c1ccccc1 | 5 | 1 | 13 | -2 | . | .
Clc1cccc(-n2cc(-c3ccccc3)c3c(N4CCN(c5ccccc5Cl)CC4)ncnc32)c1 | -20 | 0 | 3 | -2 | . | .
COc1ccc(-c2cnn3c(N4CCOCC4)ccnc23)cn1 | -5 | 0 | -29 | -1 | . | .
Cc1cc(N)nc(-c2ccc(C(=O)N3CCN(C)CC3)cc2)n1 | 6 | 0 | -11 | 8.5* | 0 | 6
CCOc1c(C)cc(-c2ncccc2O)cc1C | 9 | 0 | -4 | -1 | . | .
CC(=O)OC[C@H]1O[C@@H](n2ccc(=O)[nH]c2=S)C(OC(C)=O)C1OC(C)=O (stereo partly drawn) | -6 | 0 | -1 | 5.9* | 0 | -10
O=C(Oc1ccc(I)cc1)c1ccc([N+](=O)[O-])cc1 | 9 | 0 | 1 | 6.1* | -1 | -5
SMILES | MITF primary | FBW7 act | TEAD-YAP inh | GPR151 ag | GPR151 confirm | GPR119 ag
COC(=O)C1=C(C)N(c2ccc(Br)cc2)C(=O)/C1=C\c1cccs1 | 25 | 1 | -7 | -1 | . | .
O=[N+]([O-])c1cccc(S(=O)(=O)NCc2ccco2)c1 | 11 | 0 | 13 | 3 | . | .
Cc1cc(NC(=O)COc2cc(F)ccc2[N+](=O)[O-])n(-c2ccccc2)n1 | -8 | 0 | -1 | 15* | -1 | -10
CCN(c1ccccc1)S(=O)(=O)c1ccc2c(c1)oc(=O)n2C | -10 | 0 | 7 | 0 | . | .
Cc1nnc(NC(=O)c2ccc3c(c2)C(=O)N(CC2CCCO2)C3=O)s1 (stereo not drawn) | 17 | 0 | 1 | 6.9* | 0 | 9
O=C(NCCc1nnc2n1CCN(Cc1ccccc1-c1ccco1)CC2)C1CCCO1 (stereo not drawn) | 13 | 0 | 1 | 7.1* | 2 | 13
Nc1sc(-c2ccccc2)cc1C(=O)N/N=C/c1cccs1 | -6 | 0 | 5 | 8.4* | -1 | -5
Cc1ccc(N2CC(C(=O)Nc3ccccc3C(N)=O)CC2=O)cc1 (stereo not drawn) | 15 | 0 | 3 | -1 | . | .
O=C(NCc1ccccc1)C1(c2ccccc2)CCN(S(=O)(=O)c2ccccc2)CC1 | -8 | 0 | 5 | 5.6* | 0 | -12
CCc1ccccc1NS(=O)(=O)c1ccc2oc(=O)ccc2c1 | 8 | 0 | 8 | 13* | 0 | 7
Cc1cnc(C(=O)NCC2CCC3(CCN(Cc4ccccc4C)CC3)O2)cn1 (stereo not drawn) | 13 | 0 | 6 | 2 | . | .
CC1CCN(C(=O)C2CCN(Cc3ccccc3O)CC2)CC1 | 38 | 1 | 3 | -1 | . | .
O=C(CCC1(Cc2ccc(Cl)cc2)CCC(=O)N1)NCCCN1CCOCC1 (stereo not drawn) | -7 | 0 | 0 | 0 | . | .
COc1ccc(-c2ccc(/C=N/N3C(=O)C4C5C=CC(C6CC56)C4C3=O)o2)c([N+](=O)[O-])c1 (stereo not drawn) | 10 | 0 | 8 | 5.0* | 3 | 0
O=C(Cc1ccc(F)cc1)NCC(c1ccsc1)N1CCCCCC1 (stereo not drawn) | -3 | 0 | -10 | 6.9* | 0 | -7
CCN(CC)C(=O)C1CCCN(c2nc(Nc3cc(OC)c(OC)c(OC)c3)nc(N(CC)CC)n2)C1 (stereo not drawn) | -2 | 0 | -7 | 14* | 0 | -3
Cc1cc(CN(C)C(=O)CC2(c3cccc(F)c3)CC(=O)N(Cc3cccnc3)C2=O)n[nH]1 (stereo not drawn) | 13 | 0 | 0 | 12* | 0 | 7
CCOC(=O)c1c(N2C(=O)C3C4C=CC(C4)C3C2=O)sc2c1CCC(C)C2 (stereo not drawn) | -2 | 0 | 12 | 7.3* | 0 | -3
C=CCN1C(=O)c2oc3ccccc3c(=O)c2C1c1ccc(O)c(OC)c1 (stereo not drawn) | 2 | 0 | -4 | 1 | . | .
COc1ccc(CC2(CO)CCN(Cc3ccc(NC(C)=O)cc3)CC2)cc1 | 10 | 0 | 7 | 5.9* | 2 | -4
OC(COc1ccccc1F)CN1CCN(c2ccccc2)CC1 (stereo not drawn) | 2 | 0 | 7 | 4 | . | .
CCN(CC)C(=O)/C(C#N)=C/c1ccc(OC(F)F)cc1 | -18 | 0 | 3 | 1 | . | .
COc1ccc(-n2nc3c(c2NC(=O)c2cccc(OC)c2)CSC3)cc1 | 0 | 0 | 12 | 6.1* | 0 | 6
Clc1ccc2c(c1)CCc1cccnc1C2=C1CCNCC1 | 6 | 0 | -16 | 7.8*! | 0 | 11
Cc1oc(C)c(S(=O)(=O)NC(C)C)c1C(=O)NCc1ccco1 | -2 | 0 | 2 | 7.1* | 2 | 1
CC1Cc2cc(S(=O)(=O)CCC(=O)Nc3ccccc3Cl)ccc2N1C(=O)C1CC1 (stereo not drawn) | 2 | 0 | 14 | 5.2* | 0 | 1

Screening results from PubChem.
